Records with an inconclusive call do not appear. Calls of active or inactive are those of the source. Calls follow the shape of the dose curve; as a rule, active = well fitted cell-killing curve with a large enough effect; inconclusive = small, poorly fitted or top-dose-only effect, or effect the other way; inactive = no such curve, though single readings can be large or run the other way.
Potency is read from the fitted curve at half-maximal effect.

This assay in a line: Quantitative High-Throughput drug screen in 47 multiple myeloma cell lines against the NCATS MIPE library collection: MM1S_ATCC cell viability assay (AID 1918980). Also: nearly all actives have a fitted effect of over 45% in size. Particulars: MM1S myeloma viability, CellTiter-Glo ATP luminescence, 48 h; series mostly up to 45.8 µM. An excerpt:
PI: Beverly A. Mock Ph.D.
Laboratory of Cancer Biology and Genetics,
Center for Cancer Research, National Cancer Institute,
National Institute of Health, Bethesda, Maryland
Drug resistance and disease progression are common in multiple myeloma (MM) patients, underscoring the need for new therapeutic combinations. […] We hypothesized that effective combinations would reduce MYC expression and enhance p16 activity. […] These preclinical data identify potentially useful drug combinations for evaluation in drug-resistant MM and reveal potential mechanisms of combined drug sensitivity.
Described herein is the primary MIPE qHTS used to cherrypick compounds. Validated compounds were then further tested for potential synergistic activiy.
[1] Peat TJ, Gaikwad SM, Dubois W, Gyabaah-Kessie N, Zhang S, Gorjifard S, Phyo Z, Andres M, Hughitt VK, Simpson RM, Miller MA, Girvin AT, Taylor A, Williams D, D'Antonio N, Zhang Y, Rajagopalan A, Flietner E, Wilson K, Zhang X, Shinn P, Klumpp-Thomas C, McKnight C, Itkin Z, Chen L, Kazandijian D, Zhang J, Michalowski AM, Simmons JK, Keats J, Thomas CJ, Mock BA. Drug combinations identified by high-throughput screening promote cell cycle transition and upregulate Smad pathways in myeloma. Cancer Lett. 2023 Aug 1;568:216284. doi: 10.1016/j.canlet.2023.216284. Epub 2023 Jun 24. PMID: 37356470; PMCID: PMC10408729.
SEQUENCE No. (e.g., 1, 2, 3, etc.); […] (e.g., Cells, Incubation, Reagent, etc.); VALUE and DESCRIPTION.
1; Cells; 5 uL; white, solid bottom 1536-well Greiner assay plate.
2; Compounds; 23 nL; Kalypsis pin tool (Wako USA) equipped with a 1536-well pin head to transfer to the assay plates.
3; Incubation; 48 hours; 37C incubation.
4; Reagent;5uL; CellTiter Glo (Promega).
5; Detector; 425V; Luminescence; Viewlux PerkinElmer.
NOTES (numbers refer to Sequence numbers above)
1. The cell-based screening methods employed in this study were like those previously published. Briefly, the corresponding myeloma cell lines were screened in 1,536-well plates with 500 cells, 5-uL per well for inhibition of cell viability (assessed by measuring ATP levels with CellTiterGlo).
2. NCATS MIPE 4.0 library of approved and investigational drugs were added using the Kalypsis pin tool. Wells treated with DMSO only for 100% viability and media only for 0% viability were used as controls.
3. The assay plates were covered and incubated for 48 hours in a 37C, 5% CO2 incubator with controlled humidity.
4. After 48 hours, CellTilter-GloTM luminescent substrate mix (Promega) reagent was added to the assay plate and plates we incubated for 5 min at room temperature.
5. Signal was measured as median relative luminescence units on a ViewLux (PerkinElmer) multiplate reader.
[1] Heske CM, Davis MI, Baumgart JT, Wilson K, Gormally MV, Chen L, Zhang X, Ceribelli M, Duveau DY, Guha R, Ferrer M, Arnaldez FI, Ji J, Tran HL, Zhang Y, Mendoza A, Helman LJ, Thomas CJ. Matrix Screen Identifies Synergistic Combination of PARP Inhibitors and Nicotinamide Phosphoribosyltransferase (NAMPT) Inhibitors in Ewing Sarcoma. Clin Cancer Res. 2017 Dec 1;23(23):7301-7311. doi: 10.1158/1078-0432.CCR-17-1121. Epub 2017 Sep 12. PMID: 28899971; PMCID: PMC6636827.
`O=C(O)C1=CC(O)C(O)[C@H](O)C1` (stereo not given in full): the Potency result was “inactive”.

`Cc1cc(-c2ncc(CC(=O)Nc3ccc(-c4cnccn4)cn3)cc2C)ccn1`: the Potency is 18.7 µM (active).

Turning to `C[C@@H]1CCO[C@H]2Cn3cc(C(=O)NCc4ccc(F)cc4F)c(=O)c(O)c3C(=O)N12`, the Potency was 20.9 µM (active).

With `CCN(CCO)CCCOc1ccc2c(Nc3cc(CC(=O)Nc4cccc(F)c4)[nH]n3)ncnc2c1`, the Potency result was “inactive”. With `CN1N=C(N)c2cn([C@@H]3O[C@H](COP(=O)(O)O)[C@@H](O)[C@@H]3O)c3ncnc1c23`, the Potency was 1.18 µM (active). On to `O=C(c1ccc(F)c(F)c1Nc1ccc(I)cc1F)N1CC(O)([C@H]2CCCCN2)C1`, for which the Potency is 18.7 µM (active). For the compound `CCNC(=O)[C@H]1O[C@@H](n2cnc3c(N)nc(NCCc4ccc(CCC(=O)O)cc4)nc32)[C@H](O)[C@H]1O`, the Potency was 0.332 µM (active). `O=C1C(c2c(O)[nH]c3ccccc23)=Nc2ccccc21`: the Potency is 0.118 µM (active). For `CN1c2ccccc2C(=O)N2CCc3c([nH]c4ccccc34)C21` (stereo not given), the Potency is 10.5 µM (active). Regarding `CN(C)CC[C@H](CSc1ccccc1)Nc1ccc(S(=O)(=O)NC(=O)c2ccc(N3CCN(Cc4ccccc4-c4ccc(Cl)cc4)CC3)cc2)cc1[N+](=O)[O-]`, the Potency was 1.66 µM (active).

As to `Cc1cc(CS(=O)(=O)c2ccccc2)cc(OCc2ccc(CN3CCC[C@H]3CO)cc2)c1`, the Potency is 4.69 µM (active). The value for `CNc1nc(-c2ccc3c(N)n[nH]c3c2)cc(N2C[C@@H](C(=O)NC3CCCCC3)CC[C@@H]2C)n1` was 16.6 µM (active).

For the compound `CON(C)C(=O)N1N=C(c2cc(F)ccc2F)S[C@]1(CCCN)c1ccccc1`, the Potency result was “inactive”.

With `O=C(CO)N1CCC(c2[nH]nc(-c3ccc(Cl)cc3)c2-c2ccncn2)CC1`, the Potency is 20.9 µM (active). To `CN1CCc2c(n(Cc3ccc(C(=O)NO)cc3)c3ccccc23)C1` belongs 16.6 µM (active); to `COc1cc(N2CCN(C)CC2)ccc1Nc1nc(N)c(C(=O)c2c(Cl)cccc2Cl)s1`, 20.9 µM (active); to `O=C(NC[C@H](O)CO)c1ccncc1Nc1ccc(I)cc1F`, 18.7 µM (active).

For `CC(C)(OCc1nn(Cc2ccccc2)c2ccccc12)C(=O)O`, the Potency is 13.2 µM (active). The value for `COc1c(C)c2c(c(O)c1CC=C(C)CCC(=O)O)C(=O)OC2` was 3.72 µM (active); that for `CO[C@H]1C=CO[C@@]2(C)Oc3c(C)c(O)c4c(O)c(c(C=NN5CCN(C)CC5)c(O)c4c3C2=O)NC(=O)C(C)=CC=C[C@H](C)[C@H](O)[C@@H](C)[C@@H](O)[C@@H](C)[C@H](OC(C)=O)[C@H]1C` was “inactive”; that for `CCC[C@H](N[C@@H](C)C(=O)N1[C@@H]2CCCC[C@H]2C[C@H]1C(=O)O)C(=O)OCC` was 20.9 µM (active). Consider `CN(C(Cc1ccc(OS(=O)(=O)c2cccc3cnccc23)cc1)C(=O)N1CCN(c2ccccc2)CC1)S(=O)(=O)c1cccc2cnccc12` (stereo not given), for which the Potency was 5.26 µM (active). To `CC(C)N(CCCNC(=O)Nc1ccc(C(C)(C)C)cc1)C[C@H]1O[C@@H](n2cc(Br)c3c(N)ncnc32)[C@H](O)[C@H]1O` belongs 23.5 µM (active). As to `CCCCN(CCCC)CC(O)c1cc(Cl)cc2c1-c1ccc(Cl)cc1C2=Cc1ccc(Cl)cc1` (stereo not given), the Potency is 23.5 µM (active). As to `CNC1CCC(N(Cc2cccc(-c3ccncc3)c2)C(=O)c2sc3ccccc3c2Cl)CC1` (stereo not given), the Potency is 20.9 µM (active).

With `CC(C)(F)C[C@H](N[C@@H](c1ccc(-c2ccc(S(C)(=O)=O)cc2)cc1)C(F)(F)F)C(=O)NC1(C#N)CC1`, the Potency result is “inactive”. The value for `COc1cc2nccc(Oc3ccc(NC(=O)Nc4cc(C)on4)c(Cl)c3)c2cc1OC` was 6.62 µM (active); that for `CC(C)CN(C[C@@H](O)[C@H](Cc1ccccc1)NC(=O)O[C@H]1CO[C@H]2OCC[C@H]21)S(=O)(=O)c1ccc(N)cc1` was 2.35 µM (active).

Turning to `C[C@@H]1[C@H](O)[C@@H](C)C=CC=CC=CC=CC=CC=CC=C[C@H](O[C@@H]2O[C@H](C)[C@H](O)[C@H](N)[C@@H]2O)C[C@@H]2O[C@](O)(C[C@@H](O)C[C@@H](O)[C@H](O)CC[C@@H](O)C[C@@H](O)CC(=O)O[C@H]1C)C[C@H](O)[C@@H]2C(=O)O`, the Potency was 0.833 µM (active). For the compound `Oc1ccc(C=Cc2cc(O)cc(O)c2)cc1`, the Potency was 18.7 µM (active). In the case of `COc1ccc(Cn2ccc3ccc(C(=O)NO)cc32)cc1`, the Potency is 16.6 µM (active). On to `Cc1ccccc1C(=O)c1ccc(Nc2ccc(Br)cc2N)cc1Cl`, for which the Potency was 6.62 µM (active). The value for `CCCCC[C@H](O)C=C[C@H]1[C@H](O)CC(=O)[C@H]1CC=CCCCC(=O)O` was 20.9 µM (active); that for `CCc1cc(-c2n[nH]c(C)c2-c2ccc3c(c2)OCCO3)c(O)cc1O` was 8.33 µM (active).

In the case of `Cc1nc2c([nH]1)CCN(C(=O)c1ccc(NC(=O)c3ccccc3-c3ccccc3)cc1)c1ccccc1-2`, the Potency result was “inactive”.

`CC(=O)N1CCN(c2ccc(OCc3nn(C)c(C)c3-c3cccc4c(CCCOc5cc(C)c(Cl)c(C)c5)c(C(=O)O)n(Cc5cccnc5)c34)cc2)CC1`: the Potency is 14.8 µM (active). In the case of `CCCCC(C)(C)[C@H](O)C=C[C@H]1[C@H](O)CC(=O)[C@H]1CC=CCCCC(=O)O`, the Potency was 14.8 µM (active).

For `C=CC(=O)Nc1cccc(Sc2nc(Nc3ccc(N4CCN(C)CC4)cc3)ncc2Cl)c1`, the Potency was 18.7 µM (active). The value for `CCCC1OC2C[C@@H]3[C@H]4CCC5=CC(=O)C=C[C@]5(C)[C@H]4C(O)C[C@]3(C)[C@]2(C(=O)CO)O1` (stereo not given in full) was 0.0743 µM (active); that for `O=c1[nH]nc(OCCCc2ccc(Cl)cc2)c(NCc2cccnc2)c1Br` was 8.33 µM (active).

For the origin of these results see PubChem BioAssay (NCATS).
